Laboratory results as given in PubChem BioAssay (Tox21).
Inconclusive results are not listed. Calls of active or inactive are those of the source. Unless noted, the call rests on the fitted dose curve.

How the values were obtained:
[1] = Nuclear factor erythroid 2-related factor 2/antioxidant responsive element (Nrf2/ARE) small molecule agonists: qHTS cell viability counter screen in human keratinocytes (AID 1919968; active means well fitted curve in the direction sought with a large enough effect in the repeat runs; an effect the other way counts as inactive or inconclusive; further: nearly all actives have a fitted effect of over 55% in size)
Method in brief: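 In human HaCaT keratinocytes stably expressing an ARE-driven luciferase, compound exposure lasted 23 h at 37 C under 5% CO2. Viable cells are quantified with a protease-based fluorogenic reagent (CellTiter-Fluor) read 1 h after addition.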

[2] = Nuclear factor erythroid 2-related factor 2/antioxidant responsive element (Nrf2/ARE) small molecule agonists: luciferase reporter gene qHTS assay in human keratinocytes (AID 1919969); further: nearly all actives have a fitted effect of over 35% in size
[3] = biological target: Gonadotropin-releasing hormone receptor (Homo sapiens) (UniProt P30968); test: Human gonadotropin-releasing hormone receptor (GnRHR) small molecule agonists, calcium flux assay in GnRHR-HEK293 cells (AID 1920063); further: nearly all actives have a fitted effect of over 35% in size
Method in brief: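 Intracellular calcium rise is the read-out: engineered human GnRHR HEK293 cells, dye-loaded, are exposed to DMSO-dissolved compounds and fluorescence at Ex/Em 480/540 is tracked for 3 min.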

[4] = biological target: KiSS-1 receptor (Homo sapiens) (UniProt Q969F8); test: Human kisspeptin (KISS1R) small molecule agonists, calcium flux assay in KISS1R-HEK293 cells (AID 1920064; active means well fitted curve in the direction sought with a large enough effect in the repeat runs; an effect the other way counts as inactive or inconclusive)
Method in brief: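 Concentration-response testing used 15 concentrations in triplicate on human KISS1R-expressing HEK293 cells. Calcium-dependent fluorescence (Ex/Em 480/540) was followed kinetically for 3 min after compound transfer.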

[5] = G protein-coupled receptor (GPCR) small molecule agonists, calcium flux assay: HEK293 wild type cell line counter screen (AID 1920065)
Method in brief: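 Fluorescence intensity signals activation. After overnight (18 h) culture and a 1 h calcium dye load at 37 C, compounds are added by pin tool and the plate read at 480/540 nm for 3 min in 1 s steps.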

[6] = p53 small molecule agonists, cell-based qHTS assay with human liver microsomes (AID 1963577);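 further: p53 response element beta-lactamase reporter cells with liver microsomes plus NADPH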
Method in brief: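 Steps: plate p53RE-bla cells, incubate 5 h at 37 C; add compound in DMSO; add microsomes (0.5 mg/mL final) and NADPH (0.5 mg/mL final); incubate 16 h at 37 C; add LiveBLAzer, 2 h RT; read fluorescence.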

[7] = p53 small molecule agonists, cell-based qHTS assay with rat liver microsomes (AID 1963578)
Method in brief: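 Metabolic activation is supplied by rat liver microsomes with NADPH (each 0.5 mg/mL final). p53RE-bla cells incubate with compound 16 h at 37 C; reporter activity is measured by LiveBLAzer fluorescence.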

[8] = p53 small molecule agonists, cell-based qHTS assay with human liver microsomes: qHTS cell viability counter screen (AID 1963579); further: nearly all actives have a fitted effect of over 45% in size
Method in brief: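 After the 460/530 nm beta-lactamase read, CellTiter-Glo was added to the same wells and luminescence measured after 30 min at room temperature, giving viability of p53RE-bla cells treated 16 h with compounds plus microsomes and NADPH.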

[9] = p53 small molecule agonists, cell-based qHTS assay with rat liver microsomes: qHTS cell viability counter screen (AID 1963580); further: nearly all actives have a fitted effect of over 45% in size
Method in brief: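 After the beta-lactamase ratio was read, CellTiter-Glo was added to the same wells and luminescence measured at 30 min; cells had been treated 16 h at 37 C with compounds, rat liver microsomes and NADPH (0.5 mg/mL final each).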

[10] = p53 small molecule agonists, cell-based qHTS assay: qHTS cell viability counter screen (AID 1963581); further: nearly all actives have a fitted effect of over 45% in size
Method in brief: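 Luminescence from CellTiter-Glo, reflecting ATP content, serves as the cytotoxicity measure; it is taken after the 2 h reporter substrate step in HCT-116 p53RE-bla cells dosed for 16 h at 37 C.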

[11] = p53 small molecule agonists, cell-based qHTS assay (AID 1963582; active means well fitted activation curve with a large enough effect in the signal ratio in the repeat runs, not every such curve was filed as active; the % refers to the signal ratio)
Method in brief: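 After plating, p53RE-bla cells sat 5 h in the incubator; compounds or DMSO vehicle were pinned in; a 16 h incubation at 37 C followed; FRET substrate was added and, 2 h later at RT, fluorescence was measured.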

[12] = biological target: 5-hydroxytryptamine receptor 2A (Homo sapiens) (UniProt P28223); test: 5-hydroxytryptamine receptor 2A (HTR2A) small molecule antagonists, cell-based qHTS assay (AID 1963586); further: nearly all actives have a fitted effect of over 45% in size
Method in brief: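 CHO cells stably expressing human HTR2A were plated for 18 h at 37 C, then loaded with calcium dye for 1 h. Compounds were preincubated 5 min at room temperature before DOI (4 nM solution) was added. Kinetic fluorescence was read for 3 min.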

[13] = biological target: 5-hydroxytryptamine receptor 2A (Homo sapiens) (UniProt P28223); test: 5-hydroxytryptamine receptor 2A (HTR2A) small molecule agonists, cell-based qHTS assay (AID 1963587); further: nearly all actives have a fitted effect of over 30% in size
Method in brief: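 CHO cells stably expressing human HTR2A, plated 18 h, loaded with calcium dye 1 h at 37 C. Agonist mode: compounds added and intracellular calcium fluorescence recorded kinetically for 2 min at 1 sec intervals.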

[14] = biological target: Muscarinic acetylcholine receptor M1 (Homo sapiens) (UniProt P11229); test: Cholinergic receptor muscarinic 1 (CHRM1) small molecule antagonists, cell-based qHTS assay (AID 1963588); further: nearly all actives have a fitted effect of over 40% in size; further: potency means the concentration at half of the fitted maximal effect
Method in brief: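 Compounds were tested at 15 concentrations in three independent runs. Dye-loaded CHRM1-CHO cells were exposed 5 min at room temperature before stimulation by acetylcholine added at 50nM. Intracellular calcium was read kinetically on FDSS for 3 min.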

[15] = biological target: Muscarinic acetylcholine receptor M1 (Homo sapiens) (UniProt P11229); test: Cholinergic receptor muscarinic 1 (CHRM1) small molecule agonists, cell-based qHTS assay (AID 1963589); further: nearly all actives have a fitted effect of over 35% in size
Method in brief: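 Fluorescent calcium dye reports M1 activation in stably transfected CHO cells. Compounds, 15 concentrations, added after 1 h dye loading at 37 C; kinetic reading at 1 sec intervals.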

[16] = cAMP Responsive Elements (CRE) small molecule agonists, cell-based qHTS assay (AID 1963590)
Method in brief: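 Compound exposure lasted 3 h at 37 C/5% CO2 in CRE-bla HEK 293T cells grown in assay medium with 10% dialyzed FBS and 25 mM HEPES. Reporter signal came from LiveBLAzer B/G FRET substrate, 2 h, room temperature.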

[17] = cAMP Responsive Elements (CRE) small molecule antagonists, cell-based qHTS assay (AID 1963591; active means well fitted inhibition curve with a large enough effect in the signal ratio in the repeat runs, not every such curve was filed as active; the % refers to the signal ratio)
Method in brief: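 Stimulation used NKH477 at a final 0.25 uM for 3 h in compound-treated CRE-bla HEK293T cells, seeded 18 h beforehand. Reporter activity was measured with LiveBLAzer B/G FRET substrate after 2 h at room temperature.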

[18] = biological target: Beta-2 adrenergic receptor (Homo sapiens) (UniProt P07550); test: Adrenergic beta2 receptor (ADRB2) small molecule antagonists, cell-based qHTS assay (AID 1963592); further: series mostly up to about 92 µM; nearly all actives have a fitted effect of over 50% in size
Method in brief: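 Assay format: CHO-ADRB2 cells, 18-20hr seeding at 37C/5% CO2, then compound plus 1nM isoproterenol agonist mix for 0.5hr RT. Homogeneous time-resolved fluorescence cAMP detection after 1hr, expressed as 665/615 nm ratio.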

[19] = biological target: D(2) dopamine receptor (Homo sapiens) (UniProt P14416); test: Dopamine D2 receptor (DRD2) small molecule agonists, cell-based qHTS assay (AID 1963594); further: nearly all actives have a fitted effect of over 35% in size
Method in brief: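 HEK293 cells stably expressing human DRD2, pre-treated with PDE inhibitor Ro20-1724 (0.1 mM final) and compound 10 min at room temperature, then stimulated with NKH477 (200nM […]) for 30 min. cAMP read by HTRF (665/620 nm).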

[20] = biological target: D(2) dopamine receptor (Homo sapiens) (UniProt P14416); test: Dopamine D2 receptor (DRD2) small molecule antagonists, cell-based qHTS assay (AID 1963595; active means well fitted inhibition curve with a large enough effect in the signal ratio in the repeat runs, with a control signal flat; the % refers to the signal ratio)
Method in brief: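 Antagonism was scored as restored cAMP in HEK293-DRD2 cells. These cells were stimulated with 200 nM NKH477 and 12 nM quinpirole for 30 min at room temperature, in the presence of 0.1 mM Ro20-1724.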

Measured: Potency

Chain of Beta-2 adrenergic receptor (Homo sapiens) (P07550 whole entry, looked up): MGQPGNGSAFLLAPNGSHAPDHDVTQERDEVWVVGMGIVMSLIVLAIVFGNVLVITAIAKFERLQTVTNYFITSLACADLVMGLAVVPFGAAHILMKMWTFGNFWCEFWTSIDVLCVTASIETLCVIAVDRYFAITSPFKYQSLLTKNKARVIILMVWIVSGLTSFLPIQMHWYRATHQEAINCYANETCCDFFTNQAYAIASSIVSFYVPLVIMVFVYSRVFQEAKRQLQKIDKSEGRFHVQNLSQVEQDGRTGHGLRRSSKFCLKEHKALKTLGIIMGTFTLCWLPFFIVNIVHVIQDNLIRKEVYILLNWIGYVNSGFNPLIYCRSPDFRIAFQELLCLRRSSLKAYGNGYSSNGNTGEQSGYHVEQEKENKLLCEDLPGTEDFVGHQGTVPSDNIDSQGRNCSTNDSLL
Chain of KiSS-1 receptor (Homo sapiens) (Q969F8 whole entry, looked up): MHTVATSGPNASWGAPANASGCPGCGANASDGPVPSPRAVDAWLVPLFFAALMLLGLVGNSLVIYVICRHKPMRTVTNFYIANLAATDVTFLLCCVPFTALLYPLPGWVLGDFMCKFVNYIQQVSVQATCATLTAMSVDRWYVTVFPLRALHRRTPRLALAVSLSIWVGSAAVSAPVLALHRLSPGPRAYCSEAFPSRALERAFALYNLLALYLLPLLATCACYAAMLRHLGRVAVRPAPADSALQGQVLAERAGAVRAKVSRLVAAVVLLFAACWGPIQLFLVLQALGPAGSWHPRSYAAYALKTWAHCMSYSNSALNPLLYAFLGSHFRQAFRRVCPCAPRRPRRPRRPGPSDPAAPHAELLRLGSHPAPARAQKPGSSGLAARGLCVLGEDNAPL
Chain of 5-hydroxytryptamine receptor 2A (Homo sapiens) (P28223 whole entry, looked up): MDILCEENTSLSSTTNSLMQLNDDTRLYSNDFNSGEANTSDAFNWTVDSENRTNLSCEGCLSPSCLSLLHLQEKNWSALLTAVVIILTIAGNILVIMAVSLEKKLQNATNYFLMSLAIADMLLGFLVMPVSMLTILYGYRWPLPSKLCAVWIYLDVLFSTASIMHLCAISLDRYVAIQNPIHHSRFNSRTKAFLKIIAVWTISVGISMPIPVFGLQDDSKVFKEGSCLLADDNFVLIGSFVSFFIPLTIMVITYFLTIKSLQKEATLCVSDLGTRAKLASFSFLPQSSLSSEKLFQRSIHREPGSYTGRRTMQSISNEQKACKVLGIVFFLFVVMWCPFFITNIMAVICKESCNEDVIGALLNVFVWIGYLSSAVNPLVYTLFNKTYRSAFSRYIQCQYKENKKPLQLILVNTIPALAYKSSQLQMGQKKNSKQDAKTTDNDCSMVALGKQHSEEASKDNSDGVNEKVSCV
Chain of Gonadotropin-releasing hormone receptor (Homo sapiens) (P30968 whole entry, looked up): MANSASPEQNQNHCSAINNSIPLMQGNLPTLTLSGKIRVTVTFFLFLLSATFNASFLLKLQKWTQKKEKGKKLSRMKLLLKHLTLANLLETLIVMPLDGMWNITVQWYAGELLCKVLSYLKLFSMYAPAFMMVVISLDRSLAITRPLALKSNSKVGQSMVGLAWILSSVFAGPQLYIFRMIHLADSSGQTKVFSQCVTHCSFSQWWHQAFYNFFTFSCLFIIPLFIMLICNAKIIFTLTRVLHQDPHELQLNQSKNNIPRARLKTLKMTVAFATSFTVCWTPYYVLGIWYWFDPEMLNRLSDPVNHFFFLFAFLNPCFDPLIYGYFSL
Chain of Muscarinic acetylcholine receptor M1 (Homo sapiens) (P11229 whole entry, looked up): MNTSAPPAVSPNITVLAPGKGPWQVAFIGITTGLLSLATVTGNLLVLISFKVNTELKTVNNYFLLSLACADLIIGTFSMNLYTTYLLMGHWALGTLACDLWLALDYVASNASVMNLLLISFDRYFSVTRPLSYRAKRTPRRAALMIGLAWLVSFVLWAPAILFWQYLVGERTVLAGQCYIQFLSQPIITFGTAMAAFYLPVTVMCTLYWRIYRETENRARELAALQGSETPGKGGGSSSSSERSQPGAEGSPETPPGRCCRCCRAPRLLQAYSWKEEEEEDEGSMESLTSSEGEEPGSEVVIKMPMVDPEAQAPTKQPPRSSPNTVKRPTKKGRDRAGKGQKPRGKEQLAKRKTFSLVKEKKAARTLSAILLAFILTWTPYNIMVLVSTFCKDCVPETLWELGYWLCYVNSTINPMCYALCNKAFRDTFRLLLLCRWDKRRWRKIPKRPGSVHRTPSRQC
Chain of D(2) dopamine receptor (Homo sapiens) (P14416 whole entry, looked up): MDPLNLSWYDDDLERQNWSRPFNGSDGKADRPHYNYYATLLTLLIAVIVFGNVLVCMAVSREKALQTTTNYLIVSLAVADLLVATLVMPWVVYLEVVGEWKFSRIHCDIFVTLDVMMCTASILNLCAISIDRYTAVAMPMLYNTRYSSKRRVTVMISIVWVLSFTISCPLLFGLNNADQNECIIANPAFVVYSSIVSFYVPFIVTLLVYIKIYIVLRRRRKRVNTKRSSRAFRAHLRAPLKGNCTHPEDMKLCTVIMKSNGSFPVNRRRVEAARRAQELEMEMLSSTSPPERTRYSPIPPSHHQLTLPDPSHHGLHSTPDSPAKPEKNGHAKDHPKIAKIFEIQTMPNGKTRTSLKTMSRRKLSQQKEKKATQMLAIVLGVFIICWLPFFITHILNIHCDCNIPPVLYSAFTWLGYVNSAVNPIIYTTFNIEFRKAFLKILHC

Cc1oc(=O)oc1COC(=O)[C@@H]1N2C(=O)[C@@H](NC(=O)[C@H](N)c3ccccc3)[C@H]2SC1(C)C
inactive: all assays above

CCOc1ccc(NC(=O)OC(C)C)cc1OCC
inactive: all assays above

O=C(O)COCC(=O)O
inactive: all assays above

Nc1cc(C(=O)O)c(O)c(S(=O)(=O)O)c1
inactive: all assays above

SC1CCCCC1
inactive: all assays above

Cc1cc(S(=O)(=O)O)c(N)cc1Cl
inactive: all assays above

N#CCc1ccccc1[N+](=O)[O-]
not listed: [20]
inactive: all other assays above

CCCCCCOC(=O)CCCCC(=O)OCCCCCC
inactive: all assays above

Cc1cccc(C)c1NC(=O)c1cc(S(N)(=O)=O)c(Cl)cc1O
active: [14] 3.3 nM
inactive: all other assays above

O=CNNC=O
inactive: all assays above

CCCCCCC(=O)OCC
inactive: all assays above

NC(=O)c1ncn([C@@H]2O[C@H](CO)[C@@H](O)[C@H]2O)c1N
inactive: all assays above

Cc1cc(-c2ccccc2)nnc1NCCN1CCOCC1
inactive: all assays above

Cc1ccc2c(Cl)cc(Cl)c(O)c2n1
inactive: all assays above
